Compound activity as filed in PubChem.
H9c2 protect = myocardial damage modulation in H9c2 cells; H9c2 cardiomyocytes, H2O2 injury protection, ATPLite, 2 h; protection from H2O2 cell death, % at 20 µM; 0.63% of 360,000 active;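 active = compounds giving at least 50% protection of heart cells from peroxide-induced death in the single-dose screen, raw or plate-pattern-corrected value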
Myeloid diff 2 = myeloid differentiation induction | ER-HoxA9 myeloid progenitors, lysozyme-GFP differentiation, flow cytometry | calls only at 10 µM | 1% of 360,000 active | AID 624256;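 active = normalized GFP-positive differentiation at or above the plate's own cutoff, the solvent-only control mean plus 3 SD; inconclusive = no clear call, values can overlap the other calls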;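 note: cells exposed to compound for four days before flow analysis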
ABHD5 PLIN5 PPI = inhibitors of human ABHD5-perilipin-5 interaction; Q00G26+Q8WTS1; Split G. princeps luciferase complementation, luminescence, 4 h; inhibition, % at 4 µM; 0.78% of 360,000 active;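 active = inhibition above the mean inhibition across every tested compound plus 3 SD, cut at about 22% in these data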
DAGLB inh = diacylglycerol lipase beta (human) inhibition; Q8NCG7; HEK293T DAGLB membrane lysate, EnzChek fluorogenic substrate; inhibition, % at 5.17 µM; 0.059% of 340,000 active; AID 504411; in the data active = inhibition above about 34%
sPLA2-III inh = Inhibits HGIII-sPLA2 liposome hydrolysis, primary screen | QFRET BODIPY PC-A2 liposome hydrolysis, fluorescence | inhibition, % at 12.2 µM | 0.56% of 370,000 active | AID 743126;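 active = inhibition above mean plus 3 SD of compounds lying within the high and low control bounds, cut at about 19% in these data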
Rtt109 Vps75 = C. albicans Rtt109 histone acetyltransferase inhibition; Q5AAJ8; purified Rtt109/Vps75, ThioGlo CoA-SH fluorescence, 4 h; inhibition, % at 34.9 µM; 0.16% of 330,000 active;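 active = inhibition of at least 50% in every replicate; inconclusive = best replicate reaches 50% inhibition but some replicates fall short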
Target sequence (Q5AAJ8 whole entry, looked up): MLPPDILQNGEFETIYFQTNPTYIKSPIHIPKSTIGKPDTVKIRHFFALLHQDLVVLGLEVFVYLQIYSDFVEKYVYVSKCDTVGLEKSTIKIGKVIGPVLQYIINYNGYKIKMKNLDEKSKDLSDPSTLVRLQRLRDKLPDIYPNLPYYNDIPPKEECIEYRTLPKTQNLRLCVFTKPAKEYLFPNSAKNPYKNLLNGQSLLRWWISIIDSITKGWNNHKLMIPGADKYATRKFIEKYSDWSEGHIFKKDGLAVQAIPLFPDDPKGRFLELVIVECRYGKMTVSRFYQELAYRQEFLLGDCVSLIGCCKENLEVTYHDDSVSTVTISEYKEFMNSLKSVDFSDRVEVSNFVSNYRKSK
sPLA2 confirm = human GIII-sPLA2 inhibition, confirmation | shares compounds with sPLA2-III inh | recombinant hGIII-sPLA2, BODIPY PC-A2 QFRET fluorescence | inhibition, % at 12.2 µM | 34% of 2,000 active;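 active = mean inhibition across triplicates above the hit cutoff set in the earlier primary screen, cut at about 19% in these data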
535nm interf = 535nm fluorescence interference, HGIII-sPLA2 counter-screen | AID 743282 | inhibition, % at 12.2 µM | BODIPY FL product fluorescence interference, QFRET | shares compounds with sPLA2-III inh | 8.5% of 2,000 active;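 active = average inhibition above the solvent-only control mean plus 3 SD, cut at about 6% in these data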
535nm interf DR = counter-screen for HGIII-sPLA2 inhibitors: 535nm fluorescence interference, dose response; 240 tested, under 10 active; BODIPY FL product fluorescence interference, cell-free; IC50, µM; AID 743455; shares compounds with sPLA2-III inh;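 active = IC50 at or below 10 µM; inactive = IC50 above 10 µM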
Hits are given with their value; - = inactive; ? = inconclusive; . = no result shown. Only some compounds are listed: those with a hit (about 2.9% of all), similar ones and a draw of the others.

SMILES	H9c2 protect	Myeloid diff 2	ABHD5 PLIN5 PPI	DAGLB inh	sPLA2-III inh	Rtt109 Vps75	sPLA2 confirm	535nm interf	others
CCOC(=O)c1sc(NC(=S)NC(=O)c2ccco2)nc1C	-	-	-	-	27	-	-	-
O=S(=O)(O)c1nc2ccccc2n1Cc1ccccc1	-	-	-	-	20	-	-	-
CC(C)CCNC(=S)Nc1ccc2nc3n(c(=O)c2c1)CCCCC3	-	-	-	-	20	-	-	-
O=C(Nc1ccc(O)cc1)/C(=C\C=C\c1ccccc1)NC(=O)c1ccccc1	-	-	-	-	-	-	.	.
Cc1ccc(NC(=O)NC(=S)NC(=O)c2ccccc2)cc1	-	-	-	-	23	-	-	-
Cc1ccc(N2C(S)=C(C#N)C(=O)NC23CCCCC3)cc1	-	-	-	-	-	-	.	.
COc1ccccc1CNS(=O)(=O)c1c(C(=O)N2CCCCCC2)c(C)n(C)c1C	-	-	-	-	-	-	.	.
CCOc1ccccc1NC(=S)N1CCN(c2ccccc2)CC1	-	-	-	-	24	-	26	-
O=C(NNC(=O)c1ccc2ccccc2c1O)Nc1ccc(F)cc1	-	-	-	-	28	-	30	-	535nm interf DR=-
C[N+](C)(C)CCCCCC(=O)/C=N/O	-	-	-	-	22	-	-	-
Cc1ccccc1-n1c(=S)[nH]c2nc3c(cc2c1=O)COC(C)(C)C3	-	-	-	-	20	-	-	-
CC(C)C(=O)Nc1ccc(NC(=S)NC(=O)c2ccc([N+](=O)[O-])cc2)cc1	-	-	-	-	-	-	.	.
Cc1ccc(N2CN(Cc3ccco3)CNC2=S)c(C)c1	-	-	-	-	25	-	-	-
Cc1ccc2cc(CCNC(=O)c3cccc([N+](=O)[O-])c3)c(=O)[nH]c2c1C	-	-	-	-	22	-	-	-
CC(C)n1c(=S)[nH]c2scc(-c3cccs3)c2c1=O	-	-	-	-	23	-	48	9.6
O=C(NNc1nc(-c2ccccc2)cs1)c1cccs1	-	-	-	.	33	.	49	11
CCNC(=S)NC(=NCc1cccnc1)Nc1nc(C)cc(C)n1	-	-	-	-	-	-	.	.
CCn1c(S(=O)(=O)O)nc2ccccc21	-	-	-	-	20	-	-	-
Cc1ccc(-c2cc(-c3ccc4c(c3)OCO4)c(C#N)c(N)n2)o1	-	-	-	-	-	-	.	.
Cc1cccc(NC(=S)NCc2ccc3c(c2)cc(C)n3C)c1C	-	-	-	-	20	-	-	-
Cc1c(C)n(CCC#N)c2ccccc12	-	-	-	-	21	-	-	-
O=C(COC(=O)c1ccc(Cl)cc1O)Nc1cccnc1Cl	-	-	-	-	-	-	.	.
COC(=O)c1ccccc1NC1=C/C(=N\S(=O)(=O)c2ccc(C(=O)O)cc2)c2ccccc2C1=O	-	-	-	-	.	-	.	.
CCCCC(=O)NNC(=O)c1c(O)c2ccccc2[nH]c1=O	-	-	-	-	-	-	.	.
O=C(CCSc1nnc2ccccn12)Nc1ccc2c(c1)OCO2	-	-	-	-	-	-	.	.
SMILES	H9c2 protect	Myeloid diff 2	ABHD5 PLIN5 PPI	DAGLB inh	sPLA2-III inh	Rtt109 Vps75	sPLA2 confirm	535nm interf	others
Cc1ccc(NC(=O)CC2NCCNC2=O)cc1Cl (stereo unspecified)	-	-	-	-	-	-	.	.
CCOC(=O)N1CCN(S(=O)(=O)c2ccc(C(=O)NNc3nc4c(C)cc(C)cc4s3)cc2)CC1	-	-	-	.	60	.	45	-	535nm interf DR=-
CCOCCCNC(=O)C1CCN(C(=O)N(C)C)CC1	-	-	-	-	20	-	-	-
CCCCCC/C(C)=C1/SC(=S)NC1=O	-	-	-	-	-	?	.	.
Cc1nc(NC(=O)/C=C/c2ccco2)sc1C	-	?	-	-	-	-	.	.
O=C(O)/C=C/C(=O)Nc1ccc(C2(c3ccc(NC(=O)/C=C/C(=O)O)cc3)c3ccccc3-c3ccccc32)cc1	-	-	-	-	22	-	-	-
CCc1cnc(Nc2nc(C(N)c3ccccc3Cl)cs2)nc1 (stereo unspecified)	-	-	-	.	26	.	-	-
CN(C1=C(N2CCOCC2)C(=O)c2ccccc2C1=O)c1ccccc1	-	-	-	-	25	-	44	-	535nm interf DR=-
COc1ccc(C(C)=O)cc1CS(=O)(=O)CC(=O)NCCc1c[nH]c2ccccc12	-	-	-	-	-	-	.	.
CCn1c(CCc2ccccc2)n[nH]c1=S	-	-	-	-	-	-	.	.
Nc1c(C(=O)Nc2ccccc2F)sc2nc(-c3ccco3)ccc12	-	-	-	-	19	-	-	-
O=c1cc(CSc2n[nH]c(-c3ccncc3)n2)nc2sccn12	-	-	-	-	-	-	.	.
CCOC(=O)N1CCN(S(=O)(=O)c2ccc(C(=O)NNc3nc4c(C)cccc4s3)cc2)CC1	50	-	-	-	33	-	39	-	535nm interf DR=-
COc1ccc2c(c1)OC[C@H]1[C@H]2N2C(=O)c3cc(OC)c(OC)cc3NC(=O)[C@@]2(C)[C@H]1c1ccccc1	-	-	-	-	31	-	-	-
CC(C)(C)c1ccc(C(=O)NCC(=O)NNC(=O)c2ccccc2O)cc1	-	-	-	-	21	-	-	-
Cc1cccc(C(=O)NNC(=S)NC(=O)c2cccs2)c1	-	-	-	-	28	-	27	-
Nc1ccc(S(=O)(=O)Nc2ccc(Cl)nn2)cc1	-	-	-	-	22	-	-	-
CCc1nc(SCC(=O)Nc2ccc(N(C)C)cc2)c2ccccc2n1	-	-	-	-	22	-	23	-
COc1ccc(C(=O)NC(=S)NNC(=O)c2ccncc2)cc1Br	-	-	-	-	29	-	26	-
NC(=S)Cc1ccc(Cl)cc1Cl	-	-	-	-	-	-	.	.
CSc1nc2sc3c(c2c(=O)[nH]1)CCCC3	-	-	-	-	-	-	.	.
Cc1nc(NC(=O)c2cc(-n3cnnc3)ccc2Cl)ccc1Br	-	-	-	-	-	-	.	.
CC(=O)N(c1ccccc1C)C1CCCC1	-	-	-	-	-	-	.	.
O=C(NCCS(=O)(=O)NCc1ccccc1)c1ccccc1	-	-	-	-	19	-	-	-
